# Source: PubChem (several laboratories)
# GAA850 FXN act = increases GAA850 frataxin promoter reporter activity; HEK293 lucGAA850 FXN promoter luciferase reporter, 24 h; percent of 10 µM SAHA response; activation, % at 6 µM; 0.56% of 360,000 active;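 active = activation above the average of all compounds screened plus 3 SD, cutoff fixed separately per campaign, cut at about 7.5% in these data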;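 also: 0% = DMSO wells and 100% = 10 µM SAHA wells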
# NR0B1 inh = NR0B1 (DAX1) inhibition; 0.99% of 340,000 active; inhibition, % at 6.75 µM; HEK293 Gal4-DAX1 luciferase reporter, luminescence; P51843;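 active = inhibition above the mean over all tested compounds plus 3 SD, cut at about 4.2% in these data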;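 also: 0% = DAX1-transfected cells with DMSO and 100% = empty-vector control cells with DMSO; inhibition shows as a rise in luminescence from relieved DAX1 repression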
# AHR act = activators of human aryl hydrocarbon receptor. AID 2796. P35869. AHR-responsive luciferase reporter cells, luminescence. 2.5% of 320,000 active. activation, % at 5 µM; in the data active = activation above about 47%;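 also: 0% = vehicle wells and 100% = reference agonist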
# HSP90 refold inh = HSP90 refolding inhibition in rabbit reticulocyte lysate | luciferase refolding luminescence, 3 h | inhibition, % at 5.6 µM | 0.91% of 290,000 active;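 active = inhibition above the screen-wide mean plus 3 SD, computed separately per campaign, cut at about 16% in these data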;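 also: 0% = DMSO wells and 100% = 60 µM geldanamycin wells; inhibitors lower the luminescence because luciferase stays unfolded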
# HSF1 inhib = HSF1 inhibition; NIH3T3-HGL HSE-luciferase, MG132-induced, luminescence 8 h; stronger effect = lower value; activity change, negative = inhibition, % at 7.5 µM (by protocol); 0.77% of 300,000 active; AID 2098;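 active = more than half of replicate wells show activity change below -50%, luminescence cut by over half; inconclusive = some wells, but at most half, below -50%; inactive = no replicate well below -50%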;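 also: luciferase reports HSF-1 transcriptional activity via heat shock element; 0% = median of DMSO wells and -100% = zero luminescence signal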
# HSF-1 act = increases HSF-1 driven luciferase reporter signal; activation, % at 9 µM; AID 504408; NIH3T3-HGL HSF-1 luciferase reporter, MG132, 8 h; 100% = twice DMSO control signal; 1.7% of 300,000 active;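 active = mean replicate activation of at least 50% with a set share of replicates each reaching 50%; inconclusive = only one of those two conditions met; inactive = mean below 50% and too few replicates reaching it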;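 also: 0% = median of the neutral control wells and 100% = twice that signal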
# HSP90 inh confirm = HSP90 inhibition, confirmation assay | shares compounds with HSP90 refold inh | inhibition, % at 5.9 µM | 64% of 2,300 active | rabbit reticulocyte lysate, luciferase refolding luminescence, 3 h; in the data active = inhibition above about 18%;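 also: 0% = vehicle wells and 100% = reference inhibitor wells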
# FLuc counter = blocks native firefly luciferase in HSP90 counter-screen | shares compounds with HSP90 refold inh | purified native firefly luciferase, luminescence | inhibition, % at 5.9 µM | 48% of 2,300 active | AID 1847;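 active = inhibition above the mean inhibition of all tested sample wells plus 3 SD, cut at about 10% in these data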;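 also: 0% = DMSO with luciferase and 100% = wells lacking luciferase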
# Target sequence (P08659 whole entry, looked up): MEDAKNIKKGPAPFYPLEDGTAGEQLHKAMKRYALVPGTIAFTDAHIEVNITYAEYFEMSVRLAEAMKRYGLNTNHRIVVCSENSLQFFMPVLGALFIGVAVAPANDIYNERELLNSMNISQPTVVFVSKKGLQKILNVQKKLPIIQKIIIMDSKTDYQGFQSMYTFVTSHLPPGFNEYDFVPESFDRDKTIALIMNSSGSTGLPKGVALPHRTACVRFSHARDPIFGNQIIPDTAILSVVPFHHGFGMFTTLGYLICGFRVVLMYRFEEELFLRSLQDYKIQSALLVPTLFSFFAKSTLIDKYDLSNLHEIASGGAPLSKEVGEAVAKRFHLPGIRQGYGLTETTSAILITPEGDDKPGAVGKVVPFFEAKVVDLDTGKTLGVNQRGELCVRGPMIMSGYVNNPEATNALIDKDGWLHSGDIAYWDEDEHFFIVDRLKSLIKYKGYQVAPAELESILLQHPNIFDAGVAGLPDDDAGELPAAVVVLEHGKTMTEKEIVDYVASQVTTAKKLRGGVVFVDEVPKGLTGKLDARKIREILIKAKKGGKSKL
# An asterisk follows results filed as active; ? = inconclusive; nt = no result shown. This is a sample that favours compounds with a hit; in the whole collection about 5.9% have one here.
SMILES,GAA850 FXN act,NR0B1 inh,AHR act,HSP90 refold inh,HSF1 inhib,HSF-1 act,HSP90 inh confirm,FLuc counter
CC1(C(=O)NS(=O)(=O)c2cccs2)CCN1C(=O)c1cccc(F)c1 (stereo unspecified),-1,nt,nt,nt,nt,nt,nt,nt
Cc1[nH]nc2c1C1(CCN(C(=O)OCc3ccccc3)CC1)C(C#N)=C(N)O2,-3,0,5,24*,-5,0,7,4
Cc1cccc(NC(=O)C2=C(O)c3ccccc3N(C)S2(=O)=O)c1,2,0,-1,1,4,4,nt,nt
COc1ccc(C)cc1NC(=O)NNC(=O)C(C)Oc1ccc(F)cc1Cl (stereo unspecified),2,-1,1,20*,9,-3,3,-2
O=C1CCN(Cc2ccccc2)CCN1CCOc1ccccc1,0,2,6,17*,2,-3,13,21*
CCc1nnc(N/N=C/c2c(Cl)cccc2Cl)n1N,2,-1,0,57*,24,?,-4,-9
O=[N+]([O-])c1cc(Cl)ccc1Sc1cccc2cccnc12,2,-1,-1,4,nt,nt,nt,nt
O=C(NCCc1ccc(Cl)cc1)C1=CC=CN2CCS(=O)(=O)N=C12,0,-1,19,nt,nt,nt,nt,nt
NC1=NS(=O)(=O)NC1c1cccc(Cl)c1 (stereo unspecified),-2,0,1,22*,-1,-1,-3,-6
CC1=CC(C)(C)N(C(=O)CN2C(=O)c3ccccc3C2=O)c2ccc(C)cc21,1,0,-1,1,1,1,nt,nt
CC(=O)/C(=N/Nc1ccc([N+](=O)[O-])cc1)N1CCCc2ccccc21,-1,-1,0,5,5,21,nt,nt
CCOC(=O)c1c(C)[nH]c(C)c1S(=O)(=O)N(C)CC(=O)NCc1cccc(Br)c1,2,0,9,-3,4,11,nt,nt
COc1cccc(/C=C2\SC(=O)NC2=O)c1OCc1ccc(C(=O)O)cc1,4,0,-1,23*,1,12,-6,-16
CC(=O)N(C1=C(N2CCOCC2)C(=O)c2ccccc2C1=O)c1ccc(C(=O)O)cc1,-3,-3,2,24*,0,-7,6,1
CCOC(=O)Cn1nc(C)n(-c2ccc(C(C)(C)C)cc2)c1=O,1,0,0,17*,-7,4,3,-4
CCC(=O)N1CCC(C)(C(=O)Nc2ccc3c(c2)OCO3)C1 (stereo unspecified),1,nt,nt,nt,nt,nt,nt,nt
CSc1ccc(C2NC(=O)c3c(sc4c3CCN(C)C4)N2)cc1 (stereo unspecified),0,0,22,-2,1,11,nt,nt
COc1cccc(N/C=C/C(=O)c2ccc(Br)cc2)c1,4,2,2,-2,10,4,nt,nt
COc1ccc(C(=O)Nc2nc3ccccc3s2)cc1,-3,-3,-3,37*,-17,-17,73*,67*
COc1ccc2cc(-c3cc(C(=O)O)c4ccccc4n3)ccc2c1,-4,-4,-14,28*,0,26,64*,38*
COc1ccccc1NS(=O)(=O)c1ccc(C)c(C(=O)NC2=NCCS2)c1,1,0,43,nt,nt,nt,nt,nt
CCc1nc2c(OCCc3cccc(OC)c3)cccn2c1N(C)C(=O)c1ccc(OC)cc1,-3,nt,nt,nt,nt,nt,nt,nt
COc1cc(C(O)c2nc(-c3cccc4cccnc34)cs2)ccc1F (stereo unspecified),-1,nt,nt,nt,nt,nt,nt,nt
COc1ccc(C(=O)O/N=C(\N)c2ccccn2)cc1,-8,-3,-5,80*,-75*,-78,86*,92*
